Results published in PubChem BioAssay AID1159580 (chemical genetic matrix, 2015).
“And” between values parts separate entries of the source, which are not always exact repeats. Equal entries are not always repeated. Among all 5,500 compounds or so, about 2,000 (36%) were called active. Inconclusive results (about 18%) are left out. Cut-off read from the data, not from the text of the source: active = normalized growth mostly below about 0.91 (no sharp cut-off); inconclusive = no clear call, values can overlap the other calls; inactive = mostly above about 0.92. The list shows a part of the results.

Experiment: chemical genetic growth profiling, strain panel (AID 1159580);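 note: tested at 20 µM; growth read once vehicle control cultures reached saturation at 30 °C; 1 = growth at the plate median or of vehicle wells; lower values mean less growth of the strain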
Conditions: growth OD

Measured: normalized growth

NCC(CC(=O)O)c1ccc(Cl)cc1 (stereo not drawn)
inactive: S. cerevisiae deletion strains, locus YJR075W, strain HOC1, active compounds read low 0.991 | S. cerevisiae deletion strains, locus YKL009W, strain mrt4, active compounds read low 0.968 | S. cerevisiae deletion strains, locus YKL068W, active compounds read low 1.01 | S. cerevisiae deletion strains, locus YKL085W, strain MDH1 (second series), active compounds read low 0.991 | S. cerevisiae deletion strains, locus YKL085W, strain MDH1, active compounds read low 0.991 | S. cerevisiae deletion strains, locus YKL160W, strain elf1, active compounds read low 1.01 | S. cerevisiae deletion strains, locus YKR001C, strain vps1, active compounds read low 0.974 | S. cerevisiae deletion strains, locus YKR026C, strain gcn3, active compounds read low 0.995 | S. cerevisiae deletion strains, locus YKR091W, strain srl3, active compounds read low 1 | S. cerevisiae deletion strains, locus YLL001W, strain dnm1, active compounds read low 1.03 | S. cerevisiae deletion strains, locus YLL026W, active compounds read low 1.01 | S. cerevisiae deletion strains, locus YLL041C, strain sdh2, active compounds read low 0.993 | S. cerevisiae deletion strains, locus YLR027C, strain aat2, active compounds read low 1.01 | S. cerevisiae deletion strains, locus YLR039C, strain RIC1, active compounds read low 1.07 | S. cerevisiae deletion strains, locus YLR058C, strain SHM2, active compounds read low 1.02 | S. cerevisiae deletion strains, locus YLR102C, strain apc9, active compounds read low 0.985 | S. cerevisiae deletion strains, locus YLR113W, strain HOG1, active compounds read low 1.05 | S. cerevisiae deletion strains, locus YLR221C, strain rsa3, active compounds read low 0.976 | S. cerevisiae deletion strains, locus YLR258W, strain gsy2, active compounds read low 0.984 | S. cerevisiae deletion strains, locus YLR262C, strain YPT6 (second series), active compounds read low 0.995 | S. cerevisiae deletion strains, locus YLR262C, strain YPT6, active compounds read low 1.08 | S. cerevisiae deletion strains, locus YLR268W, strain sec22, active compounds read low 1.02 | S. cerevisiae deletion strains, locus YLR320W, strain mms22, active compounds read low 0.968 | S. cerevisiae deletion strains, locus YLR330W, strain CHS5, active compounds read low 1.02 | S. cerevisiae deletion strains, locus YLR342W, strain FKS1 (second series), active compounds read low 1.03 | S. cerevisiae deletion strains, locus YLR342W, strain FKS1, active compounds read low 1.03 | S. cerevisiae deletion strains, locus YLR357W, strain rsc2, active compounds read low 1 | S. cerevisiae deletion strains, locus YLR370C, strain arc18, active compounds read low 0.997 | S. cerevisiae deletion strains, locus YLR371W, strain rom2, active compounds read low 0.985 | S. cerevisiae deletion strains, locus YLR384C, strain iki3, active compounds read low 1.01 | S. cerevisiae deletion strains, locus YLR418C, strain cdc73, active compounds read low 0.979 | S. cerevisiae deletion strains, locus YML016C, strain PPZ1, active compounds read low 1.02 | S. cerevisiae deletion strains, locus YML032C, strain rad52, active compounds read low 0.987 | S. cerevisiae deletion strains, locus YML120C, strain ndi1, active compounds read low 0.999 | S. cerevisiae deletion strains, locus YML124C, strain tub3, active compounds read low 0.983 | S. cerevisiae deletion strains, locus YMR058W, strain fet3, active compounds read low 1.02 | S. cerevisiae deletion strains, locus YMR078C, strain ctf18, active compounds read low 0.99 | S. cerevisiae deletion strains, locus YMR125W, strain sto1, active compounds read low 0.97 | S. cerevisiae deletion strains, locus YMR129W, active compounds read low 0.999 | S. cerevisiae deletion strains, locus YMR205C, strain PFK2, active compounds read low 1.01 | S. cerevisiae deletion strains, locus YMR223W, strain ubp8, active compounds read low 1 | S. cerevisiae deletion strains, locus YMR231W, strain pep5, active compounds read low 1.01 | S. cerevisiae deletion strains, locus YMR263W, strain SAP30, active compounds read low 1.01 | S. cerevisiae deletion strains, locus YMR307W, strain GAS1, active compounds read low 1.1 | S. cerevisiae deletion strains, locus YNL067W, strain RPL9B, active compounds read low 1 | S. cerevisiae deletion strains, locus YNL071W, strain lat1, active compounds read low 0.991 | S. cerevisiae deletion strains, locus YNL128W, strain TEP1, active compounds read low 1.01 | S. cerevisiae deletion strains, locus YNL153C, strain GIM3, active compounds read low 1.01 | S. cerevisiae deletion strains, locus YNL175C, strain NOP13, active compounds read low 0.977 | S. cerevisiae deletion strains, locus YNL183C, strain NPR1, active compounds read low 0.993 | S. cerevisiae deletion strains, locus YNL197C, strain WHI3, active compounds read low 1.04 | S. cerevisiae deletion strains, locus YNL209W, strain ssb2, active compounds read low 0.997 | S. cerevisiae deletion strains, locus YNL224C, strain SQS1, active compounds read low 0.993 | S. cerevisiae deletion strains, locus YNL233W, strain BNI4, active compounds read low 1.01 | S. cerevisiae deletion strains, locus YNL248C, strain rpa49, active compounds read low 0.961 | S. cerevisiae deletion strains, locus YNL250W, strain rad50, active compounds read low 0.986 | S. cerevisiae deletion strains, locus YNL271C, strain bni1, active compounds read low 0.987 | S. cerevisiae deletion strains, locus YNL298W, strain CLA4, active compounds read low 0.984 | S. cerevisiae deletion strains, locus YNL307C, strain MCK1, active compounds read low 0.977 | S. cerevisiae deletion strains, locus YNL322C, strain KRE1 (second series), active compounds read low 0.985 | S. cerevisiae deletion strains, locus YNR049C, strain mso1, active compounds read low 1.01 | S. cerevisiae deletion strains, locus YNR052C, strain pop2, active compounds read low 0.979 | S. cerevisiae deletion strains, locus YOL012C, strain htz1 1.49 | S. cerevisiae deletion strains, locus YOL147C, strain pex11, active compounds read low 0.984 | S. cerevisiae deletion strains, locus YOR001W, strain rrp6, active compounds read low 0.99 | S. cerevisiae deletion strains, locus YOR061W, strain CKA2, active compounds read low 1.02 | S. cerevisiae deletion strains, locus YOR069W, strain VPS5, active compounds read low 1.01 | S. cerevisiae deletion strains, locus YOR070C, strain gyp1, active compounds read low 0.98 | S. cerevisiae deletion strains, locus YOR080W, strain dia2, active compounds read low 0.997 | S. cerevisiae deletion strains, locus YOR083W, strain WHI5 (second series), active compounds read low 1.04 | S. cerevisiae deletion strains, locus YOR083W, strain WHI5, active compounds read low 0.988 | S. cerevisiae deletion strains, locus YOR106W, strain vam3, active compounds read low 1.02 | S. cerevisiae deletion strains, locus YOR136W, strain idh2, active compounds read low 0.974 | S. cerevisiae deletion strains, locus YOR144C, strain elg1, active compounds read low 0.992 | S. cerevisiae deletion strains, locus YOR184W, strain ser1, active compounds read low 0.984 | S. cerevisiae deletion strains, locus YOR231W, strain MKK1, active compounds read low 1.08 | S. cerevisiae deletion strains, locus YOR265W, strain rbl2, active compounds read low 1 | S. cerevisiae deletion strains, locus YOR270C, strain vph1, active compounds read low 0.976 | S. cerevisiae deletion strains, locus YOR290C, strain snf2, active compounds read low 0.957 | S. cerevisiae deletion strains, locus YOR316C, strain cot1, active compounds read low 0.986 | S. cerevisiae deletion strains, locus YPL051W, strain arl3, active compounds read low 0.999 | S. cerevisiae deletion strains, locus YPL055C, strain LGE1, active compounds read low 1.02 | S. cerevisiae deletion strains, locus YPL078C, strain atp4, active compounds read low 1.02 | S. cerevisiae deletion strains, locus YPL106C, strain sse1, active compounds read low 0.968 | S. cerevisiae deletion strains, locus YPL240C, strain hsp82, active compounds read low 0.992 | S. cerevisiae deletion strains, locus YPL241C, strain CIN2, active compounds read low 1.01 and 0.983 | S. cerevisiae deletion strains, locus YPL256C, strain CLN2, active compounds read low 1.08 | S. cerevisiae deletion strains, locus YPR119W, strain clb2, active compounds read low 0.993 | S. cerevisiae deletion strains, locus YPR141C, strain kar3, active compounds read low 0.996 | S. cerevisiae deletion strains, locus YPR163C, strain tif3, active compounds read low 0.99 | S. cerevisiae deletion strains, locus YPR167C, strain met16, active compounds read low 0.991 | S. cerevisiae deletion strains, strain wtn01, active compounds read low 0.992 | S. cerevisiae strains, strain wild type, active compounds read low 1.03
